Experimental data as given in the supplement of paper PMC10849652.
Of roughly 8,800 targets only a part is listed; those with a hit were picked by preference. About 0.5% of all pairs of compound and target were hits.

Key:
Test in all cases: log2 fold change, soluble protein after heating vs DMSO (PISA); higher = thermal stabilisation; K562 lysate, 10 uM; active = over 0.2 and 3.5 SD of the protein, either way, in both replicates (recomputed)
[1] = compound: NCC(=O)Nc1ccc(-n2nc(C(F)(F)F)cc2-c2ccc3c(ccc4ccccc43)c2)cc1
Method in brief: (§1)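 K562 pellets were dounce-homogenised in PBS pH 7.4 with 1 mM MgCl2, and the crude extract at 1 mg/mL protein was treated with 10 μM compound for 30 min. Aliquots were heated for 3 min across 48°C-58°C, pooled, and brought to 0.5% NP-40 at 4°C; soluble protein was the supernatant after 21,000xg for 90 min. Soluble protein was quantified by TMTpro 16plex LC-MS/MS with channel sums equalised, and reported as log2 fold change in thermal stability against DMSO controls, with values from duplicates.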

vorinostat = compound: O=C(CCCCCCC(=O)Nc1ccccc1)NO [vorinostat]
Method in brief: as §1

silmitasertib = compound: O=C(O)c1ccc2c(c1)nc(Nc1cccc(Cl)c1)c1ccncc12 [silmitasertib]
Method in brief: as §1

[2] = compound: O=C1NC(=O)C(c2cnc3ccccn23)=C1c1cn2c3c(cc(F)cc13)CN(C(=O)N1CCCCC1)CC2
Method in brief: as §1

entospletinib = compound: c1cn2cc(-c3ccc4cn[nH]c4c3)nc(Nc3ccc(N4CCOCC4)cc3)c2n1 [entospletinib]
Method in brief: as §1

Measured: log2 fold change

VCPIP1 (UniProt Q96JH7)
active: vorinostat 0.894
inactive: [1] 0.007 | silmitasertib 0.029 | [2] -0.021 | entospletinib 0.006

VPS41 (UniProt P49754)
active: vorinostat -0.471
inactive: [1] -0.025 | silmitasertib 0.004 | [2] -0.018 | entospletinib 0.007

UNC45A (UniProt Q9H3U1)
active: vorinostat -0.588
inactive: [1] -0.005 | silmitasertib 0.011 | [2] 0.008 | entospletinib 0.01

VPS28 (UniProt Q9UK41)
active: vorinostat -0.37
inactive: [1] 0.03 | silmitasertib -0.002 | [2] -0.043 | entospletinib 0.033

URGCP (UniProt Q8TCY9)
inactive: [1] 0

UTP3 (UniProt Q9NQZ2)
inactive: vorinostat 0.143 | silmitasertib 0.022 | [2] -0.039 | entospletinib 0.02
active: [1] 0.307

ZSWIM8 isoform 4 (UniProt A7E2V4)
inactive: [1] 0.079 | vorinostat -0.07 | silmitasertib 0.081 | [2] 0.071 | entospletinib -0.018

ZNF593 (UniProt O00488)
inactive: [1] -0.029 | vorinostat 0.191 | silmitasertib -0.001 | [2] 0.044 | entospletinib 0.027

YWHAQ (UniProt P27348)
inactive: [1] -0.047 | vorinostat -0.052 | silmitasertib -0.012 | [2] 0.013 | entospletinib 0.022

ZDHHC18 (UniProt Q9NUE0)
Chain of UniProt Q9NUE0 (Q9NUE0 whole entry, looked up): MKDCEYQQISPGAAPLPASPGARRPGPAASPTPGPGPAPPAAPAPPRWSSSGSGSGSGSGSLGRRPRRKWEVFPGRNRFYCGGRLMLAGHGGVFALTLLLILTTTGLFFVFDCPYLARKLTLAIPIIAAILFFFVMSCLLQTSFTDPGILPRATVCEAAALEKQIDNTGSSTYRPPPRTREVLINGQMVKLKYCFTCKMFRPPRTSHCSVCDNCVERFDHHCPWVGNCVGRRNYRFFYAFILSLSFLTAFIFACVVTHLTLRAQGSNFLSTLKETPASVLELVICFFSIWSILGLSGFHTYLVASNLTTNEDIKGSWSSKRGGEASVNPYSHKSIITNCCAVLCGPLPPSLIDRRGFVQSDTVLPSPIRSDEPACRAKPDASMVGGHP
inactive: [1] -0.064 | vorinostat -0.162 | silmitasertib 0.163 | [2] 0.009 | entospletinib 0.034

XPNPEP1 isoform 3 (UniProt Q9NQW7)
inactive: [1] 0.006 | vorinostat -0.068 | silmitasertib -0.001 | [2] -0.019 | entospletinib 0.002

ZNF845 (UniProt Q96IR2)
inactive: [1] -0.074 | vorinostat -0.297 | [2] -0.113
active: silmitasertib 0.364

USP22 (UniProt Q9UPT9)
inactive: [1] -0.069 | silmitasertib -0.045 | [2] 0.001 | entospletinib 0.059
active: vorinostat -0.323

ZBTB40 (UniProt Q9NUA8)
inactive: [1] 0.073 | vorinostat -0.118 | silmitasertib 0.024 | [2] 0.036

ZMYM1 (UniProt Q5SVZ6)
inactive: [1] -0.014 | vorinostat -0.202 | silmitasertib 0.042 | [2] -0.004 | entospletinib 0.021

XAB2 (UniProt Q9HCS7)
active: vorinostat -0.259
inactive: [1] -0.012 | silmitasertib 0.005 | [2] -0.023 | entospletinib -0.006

USP8 (UniProt P40818)
active: vorinostat -0.324
inactive: [1] 0.012 | silmitasertib 0.013 | [2] 0.009 | entospletinib 0.012

USP16 (UniProt Q9Y5T5)
active: vorinostat -0.272
inactive: [1] 0.019 | silmitasertib 0.012 | [2] -0.019 | entospletinib -0.031

WDR20 isoform 7 (UniProt Q8TBZ3)
inactive: [1] 0.01 | vorinostat 0.009 | silmitasertib 0.087 | [2] -0.013 | entospletinib 0.018

WAC (UniProt Q9BTA9)
active: vorinostat -0.309
inactive: [1] 0.011 | silmitasertib -0.031 | [2] -0.014 | entospletinib -0.046

WDCP (UniProt Q9H6R7)
Chain of UniProt Q9H6R7 (Q9H6R7 whole entry, looked up): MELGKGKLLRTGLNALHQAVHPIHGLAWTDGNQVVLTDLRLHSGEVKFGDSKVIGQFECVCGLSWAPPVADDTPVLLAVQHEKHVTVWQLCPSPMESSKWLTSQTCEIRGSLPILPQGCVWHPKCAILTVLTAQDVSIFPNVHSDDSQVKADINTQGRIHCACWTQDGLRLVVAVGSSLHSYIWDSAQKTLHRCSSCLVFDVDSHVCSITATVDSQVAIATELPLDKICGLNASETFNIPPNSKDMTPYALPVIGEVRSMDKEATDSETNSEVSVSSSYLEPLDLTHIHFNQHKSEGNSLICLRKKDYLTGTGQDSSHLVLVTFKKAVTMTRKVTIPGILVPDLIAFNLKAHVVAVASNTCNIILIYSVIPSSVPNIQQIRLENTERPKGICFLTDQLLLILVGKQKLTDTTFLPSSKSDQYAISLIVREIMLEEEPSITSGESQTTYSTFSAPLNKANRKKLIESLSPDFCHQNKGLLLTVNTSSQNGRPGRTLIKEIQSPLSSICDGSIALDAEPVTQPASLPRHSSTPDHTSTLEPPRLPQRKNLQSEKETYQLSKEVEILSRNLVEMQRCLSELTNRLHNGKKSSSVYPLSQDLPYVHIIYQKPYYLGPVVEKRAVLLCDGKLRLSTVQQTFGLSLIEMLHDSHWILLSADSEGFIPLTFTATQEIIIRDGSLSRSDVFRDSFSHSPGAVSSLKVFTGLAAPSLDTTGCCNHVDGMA
active: vorinostat -0.233
inactive: [1] -0.066 | silmitasertib 0.022 | [2] 0.02 | entospletinib -0.036

ZNF451 (UniProt Q9Y4E5)
active: vorinostat -0.538
inactive: [1] 0.064 | silmitasertib -0.003 | [2] -0.013 | entospletinib 0.019

YEATS4 (UniProt O95619)
inactive: [1] 0.042 | vorinostat 0.057 | silmitasertib -0.029 | [2] -0.046 | entospletinib -0.037

ZFYVE19 (UniProt Q96K21)
inactive: [1] 0.026 | vorinostat 0.105 | silmitasertib 0.002 | [2] 0.01 | entospletinib -0.012

WDR7 (UniProt Q9Y4E6)
active: vorinostat -0.236
inactive: [1] -0.01 | silmitasertib 0.032 | [2] 0.01 | entospletinib -0.017

UQCC2 (UniProt Q9BRT2)
inactive: [1] -0.019 | vorinostat 0.121 | silmitasertib -0.021 | [2] -0.06 | entospletinib -0.039

YDJC (UniProt A8MPS7)
inactive: [1] 0.048 | silmitasertib 0.023 | [2] -0.051 | entospletinib 0.051
active: vorinostat -0.443

USP48 (UniProt Q86UV5)
inactive: [1] -0.054 | silmitasertib 0.07 | [2] 0.034 | entospletinib -0.102
active: vorinostat -0.528

WDR6 (UniProt Q9NNW5)
active: vorinostat -0.321
inactive: [1] 0.012 | silmitasertib 0.01 | [2] -0.025 | entospletinib 0

VHL (UniProt P40337)
Chain of UniProt P40337 (P40337 whole entry, looked up): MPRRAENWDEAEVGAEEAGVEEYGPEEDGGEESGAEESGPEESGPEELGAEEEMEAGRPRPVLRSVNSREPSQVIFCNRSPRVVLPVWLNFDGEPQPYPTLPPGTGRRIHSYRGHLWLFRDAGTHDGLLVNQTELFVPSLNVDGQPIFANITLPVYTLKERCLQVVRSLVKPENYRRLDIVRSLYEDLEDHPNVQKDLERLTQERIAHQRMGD
inactive: [1] 0.015 | vorinostat -0.289 | silmitasertib -0.038 | [2] -0.011 | entospletinib -0.001

ZHX1 (UniProt Q9UKY1)
inactive: [1] 0.043 | vorinostat -0.249 | silmitasertib -0.094 | [2] -0.018 | entospletinib -0.082

YRDC (UniProt Q86U90)
active: vorinostat -0.424
inactive: [1] 0.024 | silmitasertib 0.006 | [2] -0.017 | entospletinib -0.016

ZNF609 (UniProt O15014)
inactive: [1] 0.184 | silmitasertib 0.041 | [2] -0.013 | entospletinib -0.026
active: vorinostat -0.309

ZBTB33 (UniProt Q86T24)
inactive: [1] 0.061 | vorinostat 0.103 | silmitasertib -0.082 | [2] 0.009 | entospletinib -0.033

ZNF598 isoform 3 (UniProt Q86UK7)
active: vorinostat -0.338
inactive: [1] 0.01 | silmitasertib 0 | [2] 0.024 | entospletinib -0.017

VAV1 (UniProt P15498)
active: vorinostat -0.268
inactive: [1] -0.003 | silmitasertib 0 | [2] -0.027 | entospletinib 0.004

WDR77 (UniProt Q9BQA1)
inactive: [1] -0.052 | vorinostat -0.067 | silmitasertib 0.041 | [2] -0.01 | entospletinib 0.006

VPS18 (UniProt Q9P253)
Chain of UniProt Q9P253 (Q9P253 whole entry, looked up): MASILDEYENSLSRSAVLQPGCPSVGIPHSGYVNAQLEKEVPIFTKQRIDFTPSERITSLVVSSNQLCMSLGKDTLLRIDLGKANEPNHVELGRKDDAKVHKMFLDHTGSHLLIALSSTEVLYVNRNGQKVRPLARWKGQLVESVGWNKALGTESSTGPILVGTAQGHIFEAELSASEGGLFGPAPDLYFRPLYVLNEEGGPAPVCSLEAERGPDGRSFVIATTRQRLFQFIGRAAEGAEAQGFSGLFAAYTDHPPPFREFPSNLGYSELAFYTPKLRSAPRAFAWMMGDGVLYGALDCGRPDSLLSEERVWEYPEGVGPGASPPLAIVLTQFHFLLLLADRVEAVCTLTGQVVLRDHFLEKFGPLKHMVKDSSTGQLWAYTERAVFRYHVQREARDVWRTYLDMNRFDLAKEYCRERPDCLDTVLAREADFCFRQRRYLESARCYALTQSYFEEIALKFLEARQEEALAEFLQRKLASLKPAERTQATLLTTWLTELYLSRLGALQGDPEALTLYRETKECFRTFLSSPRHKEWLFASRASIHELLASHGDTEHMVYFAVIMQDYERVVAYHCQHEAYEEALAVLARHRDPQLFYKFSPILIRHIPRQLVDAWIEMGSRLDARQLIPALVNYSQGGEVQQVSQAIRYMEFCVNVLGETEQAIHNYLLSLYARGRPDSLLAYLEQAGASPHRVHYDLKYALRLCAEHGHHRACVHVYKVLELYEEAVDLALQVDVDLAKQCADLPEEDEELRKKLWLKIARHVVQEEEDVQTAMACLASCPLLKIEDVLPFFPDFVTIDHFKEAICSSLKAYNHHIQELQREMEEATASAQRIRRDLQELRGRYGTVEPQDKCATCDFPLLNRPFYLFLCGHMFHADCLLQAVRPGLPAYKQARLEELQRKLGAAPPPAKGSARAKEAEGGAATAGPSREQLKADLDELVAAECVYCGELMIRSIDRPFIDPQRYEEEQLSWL
inactive: [1] -0.016 | silmitasertib 0.04 | [2] 0.015 | entospletinib -0.006
active: vorinostat -0.386

ZMYND8 isoform 19 (UniProt Q9ULU4)
active: vorinostat -0.224
inactive: [1] 0.059 | silmitasertib 0.029 | [2] 0.006 | entospletinib -0.02

USP3 (UniProt Q9Y6I4)
active: vorinostat -0.469
inactive: [1] 0.015 | silmitasertib -0.026 | [2] 0.015 | entospletinib -0.013

ZMYM2 (UniProt Q9UBW7)
active: vorinostat -0.609
inactive: [1] -0.125 | silmitasertib 0.034 | [2] 0.019 | entospletinib 0.069

WDR41 (UniProt Q9HAD4)
inactive: [1] -0.017 | silmitasertib 0.022 | [2] -0.08 | entospletinib 0.01
active: vorinostat -0.284

WDR91 (UniProt A4D1P6)
active: vorinostat -0.227
inactive: [1] -0.045 | silmitasertib 0.042 | [2] -0.004 | entospletinib -0.029

VARS (UniProt P26640)
inactive: [1] 0.006 | silmitasertib 0.063 | [2] 0.022 | entospletinib 0.024
active: vorinostat -0.275

VANGL1 (UniProt Q8TAA9)
inactive: [1] -0.04 | vorinostat 0.085 | silmitasertib 0.159 | [2] -0.031 | entospletinib -0.009

XPOT (UniProt O43592)
Chain of UniProt O43592 (O43592 whole entry, looked up): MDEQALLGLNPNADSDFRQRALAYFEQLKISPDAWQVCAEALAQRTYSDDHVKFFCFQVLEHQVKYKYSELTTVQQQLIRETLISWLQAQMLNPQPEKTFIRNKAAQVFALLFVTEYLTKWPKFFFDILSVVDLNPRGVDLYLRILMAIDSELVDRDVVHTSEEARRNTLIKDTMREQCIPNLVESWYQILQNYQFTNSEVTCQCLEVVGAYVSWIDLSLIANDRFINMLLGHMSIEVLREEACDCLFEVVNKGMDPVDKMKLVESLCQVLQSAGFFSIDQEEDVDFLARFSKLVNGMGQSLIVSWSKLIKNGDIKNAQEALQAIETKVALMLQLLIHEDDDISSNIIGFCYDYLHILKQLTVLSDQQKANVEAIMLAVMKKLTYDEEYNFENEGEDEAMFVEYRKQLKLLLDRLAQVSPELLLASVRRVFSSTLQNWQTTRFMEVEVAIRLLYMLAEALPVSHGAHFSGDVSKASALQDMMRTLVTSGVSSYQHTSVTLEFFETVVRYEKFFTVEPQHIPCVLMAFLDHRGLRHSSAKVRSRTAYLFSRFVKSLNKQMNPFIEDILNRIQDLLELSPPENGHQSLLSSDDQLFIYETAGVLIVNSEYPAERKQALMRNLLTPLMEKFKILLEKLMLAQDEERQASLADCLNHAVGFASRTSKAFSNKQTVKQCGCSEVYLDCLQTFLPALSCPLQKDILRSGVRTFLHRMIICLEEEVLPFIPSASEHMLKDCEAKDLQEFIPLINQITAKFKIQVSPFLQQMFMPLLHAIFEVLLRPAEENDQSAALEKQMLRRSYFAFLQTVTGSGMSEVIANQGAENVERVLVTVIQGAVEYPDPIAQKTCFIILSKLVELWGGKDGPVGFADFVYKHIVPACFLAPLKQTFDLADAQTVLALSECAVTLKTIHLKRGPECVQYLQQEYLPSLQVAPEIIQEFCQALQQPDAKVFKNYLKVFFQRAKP
inactive: [1] -0.012 | silmitasertib 0.035 | [2] 0.009 | entospletinib 0.037
active: vorinostat -0.656

UQCRC2 (UniProt P22695)
inactive: [1] 0.01 | vorinostat 0.123 | silmitasertib -0.013 | [2] 0.03 | entospletinib 0.007

USP10 isoform 2 (UniProt Q14694)
Chain of UniProt Q14694 (Q14694 whole entry, looked up): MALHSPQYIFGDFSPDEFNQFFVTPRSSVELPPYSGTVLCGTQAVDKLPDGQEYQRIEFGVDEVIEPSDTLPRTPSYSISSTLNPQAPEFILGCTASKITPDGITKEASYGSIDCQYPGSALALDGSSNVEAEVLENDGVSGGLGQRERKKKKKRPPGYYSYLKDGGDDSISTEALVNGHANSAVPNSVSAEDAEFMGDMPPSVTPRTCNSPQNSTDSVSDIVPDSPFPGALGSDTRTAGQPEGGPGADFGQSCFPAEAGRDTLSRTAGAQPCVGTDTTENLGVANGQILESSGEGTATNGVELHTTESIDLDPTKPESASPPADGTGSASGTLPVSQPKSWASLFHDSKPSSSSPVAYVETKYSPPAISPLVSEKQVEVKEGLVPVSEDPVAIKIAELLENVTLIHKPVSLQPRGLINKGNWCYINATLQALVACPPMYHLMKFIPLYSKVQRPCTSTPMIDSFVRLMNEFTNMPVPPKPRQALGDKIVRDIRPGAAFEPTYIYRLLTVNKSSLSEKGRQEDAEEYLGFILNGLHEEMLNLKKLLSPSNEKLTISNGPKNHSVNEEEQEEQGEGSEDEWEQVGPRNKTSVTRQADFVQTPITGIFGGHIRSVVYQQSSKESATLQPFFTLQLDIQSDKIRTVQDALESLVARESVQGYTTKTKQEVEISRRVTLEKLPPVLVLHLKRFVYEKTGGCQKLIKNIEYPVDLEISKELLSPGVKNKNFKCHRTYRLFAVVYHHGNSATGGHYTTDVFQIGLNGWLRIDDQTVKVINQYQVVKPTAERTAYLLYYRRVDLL
inactive: [1] 0.022 | silmitasertib 0 | [2] -0.002 | entospletinib -0.002
active: vorinostat -0.294

ZMAT2 (UniProt Q96NC0)
inactive: [1] 0.033 | vorinostat 0.188 | silmitasertib -0.051 | [2] -0.024 | entospletinib 0.021

XPO1 (UniProt O14980)
inactive: [1] 0.009 | silmitasertib 0.003 | [2] -0.001 | entospletinib 0.036
active: vorinostat -0.233

ZNF318 (UniProt Q5VUA4)
inactive: [1] 0.064 | silmitasertib -0.045 | [2] -0.059 | entospletinib -0.024
active: vorinostat -0.332

VPS35L (UniProt Q7Z3J2)
Chain of UniProt Q7Z3J2 (Q7Z3J2 whole entry, looked up): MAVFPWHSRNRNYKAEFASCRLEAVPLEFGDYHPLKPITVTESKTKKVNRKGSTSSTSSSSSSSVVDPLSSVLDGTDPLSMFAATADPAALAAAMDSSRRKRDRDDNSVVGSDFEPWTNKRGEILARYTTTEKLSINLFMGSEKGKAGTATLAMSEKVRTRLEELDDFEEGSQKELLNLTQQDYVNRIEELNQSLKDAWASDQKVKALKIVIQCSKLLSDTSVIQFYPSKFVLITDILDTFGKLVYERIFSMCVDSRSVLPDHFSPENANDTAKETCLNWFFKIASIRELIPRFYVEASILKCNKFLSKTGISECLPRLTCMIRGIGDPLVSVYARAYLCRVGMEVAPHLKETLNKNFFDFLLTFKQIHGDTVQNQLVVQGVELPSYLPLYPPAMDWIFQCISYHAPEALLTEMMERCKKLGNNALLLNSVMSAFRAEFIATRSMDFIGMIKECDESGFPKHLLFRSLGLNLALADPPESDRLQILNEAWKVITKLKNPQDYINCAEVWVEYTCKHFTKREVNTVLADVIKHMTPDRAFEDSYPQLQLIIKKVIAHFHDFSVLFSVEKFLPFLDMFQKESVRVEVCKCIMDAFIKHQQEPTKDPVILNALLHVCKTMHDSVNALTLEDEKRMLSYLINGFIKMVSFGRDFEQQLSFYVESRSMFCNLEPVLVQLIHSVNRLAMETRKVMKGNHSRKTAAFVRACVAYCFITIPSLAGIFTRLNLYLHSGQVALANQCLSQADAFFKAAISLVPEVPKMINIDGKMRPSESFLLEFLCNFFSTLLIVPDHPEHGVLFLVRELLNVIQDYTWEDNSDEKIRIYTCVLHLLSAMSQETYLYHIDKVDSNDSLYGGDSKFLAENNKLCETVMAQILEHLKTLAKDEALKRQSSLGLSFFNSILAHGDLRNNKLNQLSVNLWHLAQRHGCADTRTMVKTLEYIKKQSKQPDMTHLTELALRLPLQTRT
inactive: [1] 0.019 | silmitasertib 0.027 | [2] -0.006 | entospletinib 0.015
active: vorinostat -0.266

VPS54 (UniProt Q9P1Q0)
inactive: [1] 0.112 | vorinostat -0.055 | silmitasertib -0.001 | [2] 0.002 | entospletinib 0.007

VRK1 (UniProt Q99986)
inactive: [1] -0.013 | vorinostat -0.08 | silmitasertib 0.091 | [2] 0.002 | entospletinib 0.056
